Data published in PubChem BioAssay (NCATS).
Several values for one entry are separate records, joined by “and”; a condition that tells them apart may be missing. Equal entries are not always repeated. Records with an inconclusive call do not appear. For some assays here: Entries with a potency or affinity are not part of this list. Activity calls are given as the source filed them. Unless noted, the rule behind the calls is not given here.

Legend:
[1] = Ebola virus entry assay, blue channel fluorescence
[2] = Ebola virus entry assay, green channel fluorescence
[3] = Ebola virus entry assay, reporter ratio channel; AC50: Channel type: primary unless noted; outcome: Channel type: primary unless noted
[4] = Ebola virus entry assay, blue channel (ratio component)
[5] = qHTS Assay for Identifying Gametocytocidal Compounds (AID 743244; active = well fitted curve in the direction sought with a large enough effect; an effect the other way counts as inactive or inconclusive;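 note: % is set by controls: 0 for no effect and ±100 for the full control effect; actives lower the fluorescent signal which means gametocytes are killed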); conditions: P. falciparum 3D7 stage III-V gametocytes, alamarBlue, 72 h; max response: stronger effect = lower value
In short: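 Using 20,000 stage III–V 3D7 gametocytes per well, compounds were incubated 72 h under 37 °C/5% CO2. Viability was then assessed by 24 h alamarBlue reduction, measured fluorometrically at 525/598 nm.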

[6] = qHTS assay for cell viability of HEK293 cells (AID 743288; active = well fitted curve in the direction sought with a large enough effect; an effect the other way counts as inactive or inconclusive; note: % is set by controls: 0 for no effect and ±100 for the full control effect; nearly all actives have a fitted effect of over 50% in size); conditions: ATP luminescence (CellTiter-Glo), 18 h, stronger effect = lower value
In short: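 Steps: plate 2,000 parental HEK293 cells per well; incubate ≥5 h, 37 C; add compounds in DMSO; incubate 18 h, 37 C; add CellTiter-Glo; wait 30 min at room temperature; read luminescence.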

[7] = qHTS profiling of the MIPE4 collection as inhibitors of Plasmodium falciparum (3D7) proliferation (AID 743344);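 note: scaled between DMSO vehicle wells and 0.29 µM artemisinin as full inhibition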; conditions: P. falciparum 3D7 in erythrocytes, SYBR Green DNA fluorescence, 72 h; at 28.5 µM (top of the series) unless noted
In short: (§1)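 Parasite DNA was quantified by SYBR Green I fluorescence (ex 485, em 535 nm) after overnight lysis in saponin/Triton buffer at room temperature. Cultures at 0.3% parasitemia and 2.5% hematocrit were first exposed to compound for 72 h at 37 C; signals were normalised to artemisinin (0.29 uM) and vehicle wells.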

[8] = qHTS profiling of the MIPE4 collection as inhibitors of Plasmodium falciparum (DD2) proliferation (AID 743345); conditions: P. falciparum Dd2 in erythrocytes, SYBR Green DNA, 72 h; at 28.5 µM (top of the series) unless noted
In short: as §1

[9] = qHTS profiling of the MIPE4 collection as inhibitors of Plasmodium falciparum (HB3) proliferation (AID 743347);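 note: plate controls were DMSO vehicle wells for no effect and artemisinin wells for full effect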; conditions: P. falciparum HB3 in erythrocytes, SYBR Green DNA, 72 h; at 28.5 µM (top of the series) unless noted
In short: as §1

[10] = Ebola virus entry assay, ratio channel
[11] = biological target: Hexokinase-4 (Homo sapiens) + Glucokinase regulatory protein (Homo sapiens) (UniProt P35557+Q14397); test: qHTS assay for inhibitors of recombinant human GCK-GKRP interaction: HTRF assay (AID 743207; active = well fitted curve in the direction sought with a large enough effect; an effect the other way counts as inactive or inconclusive;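 note: 0% = DMSO with GCK present and -100% = DMSO wells lacking GCK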); conditions: recombinant GCK-GKRP HTRF binding, 60 min; series mostly up to 57.5 µM
Chain of Hexokinase-4 (Homo sapiens) + Glucokinase regulatory protein (Homo sapiens) (P35557 whole entry, looked up): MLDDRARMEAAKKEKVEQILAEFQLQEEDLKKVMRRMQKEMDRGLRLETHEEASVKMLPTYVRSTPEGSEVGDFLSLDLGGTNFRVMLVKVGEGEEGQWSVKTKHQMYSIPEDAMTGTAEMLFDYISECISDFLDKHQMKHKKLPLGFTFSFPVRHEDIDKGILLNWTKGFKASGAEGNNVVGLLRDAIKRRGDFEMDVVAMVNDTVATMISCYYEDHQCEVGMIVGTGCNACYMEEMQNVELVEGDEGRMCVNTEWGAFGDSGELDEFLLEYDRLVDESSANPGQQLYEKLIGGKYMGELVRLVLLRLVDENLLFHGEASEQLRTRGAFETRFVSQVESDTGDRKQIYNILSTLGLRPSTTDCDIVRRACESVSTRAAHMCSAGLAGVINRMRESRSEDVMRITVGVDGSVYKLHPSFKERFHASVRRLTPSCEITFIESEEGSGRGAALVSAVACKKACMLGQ
Chain of Hexokinase-4 (Homo sapiens) + Glucokinase regulatory protein (Homo sapiens) (Q14397 whole entry, looked up): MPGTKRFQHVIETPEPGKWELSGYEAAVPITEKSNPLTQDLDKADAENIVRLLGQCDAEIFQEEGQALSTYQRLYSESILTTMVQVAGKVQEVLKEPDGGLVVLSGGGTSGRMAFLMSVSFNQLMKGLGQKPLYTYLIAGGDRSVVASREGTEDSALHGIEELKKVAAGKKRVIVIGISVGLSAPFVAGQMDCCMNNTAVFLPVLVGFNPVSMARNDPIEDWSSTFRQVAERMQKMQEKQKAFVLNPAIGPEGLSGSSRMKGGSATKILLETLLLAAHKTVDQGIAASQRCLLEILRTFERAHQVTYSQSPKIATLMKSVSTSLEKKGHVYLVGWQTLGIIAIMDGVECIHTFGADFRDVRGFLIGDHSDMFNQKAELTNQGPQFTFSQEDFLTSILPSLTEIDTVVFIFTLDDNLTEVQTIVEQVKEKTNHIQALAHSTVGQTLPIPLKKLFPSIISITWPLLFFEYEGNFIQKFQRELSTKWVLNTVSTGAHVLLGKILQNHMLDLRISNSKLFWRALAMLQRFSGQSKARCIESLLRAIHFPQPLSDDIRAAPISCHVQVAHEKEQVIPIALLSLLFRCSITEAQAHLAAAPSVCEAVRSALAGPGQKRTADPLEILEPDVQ
In short: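 HTRF binding of 5 nM GST-GCK and 5 nM FLAG-GKRP with 2 uM S6P in pH 7.1 Hepes buffer (MgCl2, KCl, DTT, Tween 20, BSA). Anti-FLAG XL665 and anti-GST donor added, 60 min at room temperature; 665/615 nm read, normalized to with- and without-GCK controls.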

CCCCNC(=O)NS(=O)(=O)c1ccc(N)cc1
inactive: outcome [1] | outcome [2] | outcome [3] | outcome [4]

NC(CO)(CO)CO
inactive: outcome [1] | outcome [2] | outcome [3] | outcome [4]

c1ccc2sc(SN3CCOCC3)nc2c1
inactive: outcome [1] | outcome [2] | outcome [3] | outcome [4]

COc1cc(OC)c(OC)cc1C=O
98%: parasite growth, % of DMSO control [7]
inactive: max response [5] 4.65% | max response [6] -1.47% | outcome [10] | outcome [2] | outcome [3] | outcome [4]
102%: growth, % of control [9]
89%: parasite growth remaining, % of DMSO control (lower = more inhibition) [8]

CCOc1ncc(F)c(=O)[nH]1
inactive: outcome [1] | outcome [2] | outcome [3] | outcome [4]

CCOC(=O)[C@H](CCc1ccccc1)N[C@@H](C)C(=O)N1CCC[C@H]1C(=O)O
inactive: outcome [1] | outcome [2] | outcome [3] | outcome [4]

NC/C=C/C(=O)O
inactive: outcome [1] | outcome [2] | outcome [3] | outcome [4]

Cc1cn([C@@H]2O[C@H](CO)[C@@H](O)[C@H]2F)c(=O)[nH]c1=O
inactive: outcome [1] | outcome [2] | outcome [3] | outcome [4]

O=C(O)[C@H](O)c1ccccc1
inactive: outcome [1] | outcome [2] | outcome [3] | outcome [4]

CN1CC(=O)NC1=N
inactive: outcome [1] | outcome [2] | outcome [3] | outcome [4]

Cc1c(NC(=O)c2cccnc2)c(=O)n(-c2ccccc2)n1C
inactive: outcome [1] | outcome [2] | outcome [3] | outcome [4]

Cc1[nH]cnc1-c1ccc(Cl)cc1
inactive: outcome [1] | outcome [2] | outcome [3] | outcome [4]

O=C(O)CCC(=O)O
inactive: outcome [1] | outcome [2] | outcome [3] | outcome [4]

CC(CSC(=O)c1ccccc1)C(=O)N1C[C@@H](Sc2ccccc2)C[C@H]1C(=O)O (stereo not given in full)
inactive: outcome [1] | outcome [2] | outcome [3] | outcome [4]

CN(C)CCc1c[nH]c2cccc(OP(=O)(O)O)c12
inactive: max response [5] 13% | outcome [1] | outcome [2] | outcome [3] | outcome [4]

C[C@]12CCC(=O)C=C1CC[C@@H]1[C@H]3CC[C@](C)(O)[C@@]3(C)CC[C@@H]12
84.5% [at 57.5 µM]: growth, % of control [9]
inactive: outcome [10] | outcome [2] | outcome [3] | outcome [4]
70.7% [at 57.5 µM]: parasite growth, % of DMSO control [7]
94.5% [at 57.5 µM]: parasite growth remaining, % of DMSO control (lower = more inhibition) [8]

CC(C)(C)NCC(O)c1ccccc1Cl (stereo not given)
inactive: outcome [11] | max response [5] -5.65% and 5.12% | outcome [1] | outcome [2] | outcome [3] | outcome [4]

CO[C@@]1(NC(=O)C(C(=O)O)c2ccc(O)cc2)C(=O)N2C(C(=O)O)=C(CSc3nnnn3C)CO[C@@H]21 (stereo not given in full)
inactive: outcome [1] | outcome [2] | outcome [3] | outcome [4]

NC(=O)c1ccccc1O
inactive: outcome [1] | outcome [2] | outcome [3] | outcome [4]

Cc1cccn2c(=O)c(-c3nnn[nH]3)cnc12
inactive: outcome [1] | outcome [2] | outcome [3] | outcome [4]

NC1=NC(=O)C(c2ccccc2)O1 (stereo not given)
inactive: max response [5] -7.8% | outcome [1] | outcome [2] | outcome [3] | outcome [4]

CCCCCCCCCCCCCCCCCC(=O)O
inactive: outcome [1] | outcome [2] | outcome [3] | outcome [4]

Nc1ccccc1
inactive: max response [5] -6% | max response [6] -4.37% | outcome [1] | outcome [2] | outcome [3] | outcome [4]

CC(C)(CO)[C@@H](O)C(=O)NCCCO
inactive: outcome [1] | outcome [2] | outcome [3] | outcome [4]

Nc1ccccc1C(=O)O
inactive: max response [5] 3.13% | max response [6] 2.79% | outcome [1] | outcome [2] | outcome [3] | outcome [4]

Nc1ccc(N)c([N+](=O)[O-])c1
inactive: outcome [10] | outcome [2] | outcome [3] | outcome [4]

CCN(CC)C(C)CN1c2ccccc2Sc2ccccc21 (stereo not given)
inactive: outcome [1] | outcome [2] | outcome [3] | outcome [4]

O=c1c(-c2ccc(O)cc2)coc2cc(O)cc(O)c12
inactive: outcome [1] | outcome [2] | outcome [3] | outcome [4]

NCCc1ccc(O)cc1
inactive: outcome [11] | max response [5] -2.18% and 16.8% | max response [6] -6.56% | outcome [1] | outcome [2] | outcome [3] | outcome [4]

CC(=O)Nc1ccc(S(=O)(=O)Nc2cc(C)on2)cc1
inactive: outcome [1] | outcome [2] | outcome [3] | outcome [4]

CCCCCCCCCCCCCCCCO
inactive: outcome [1] | outcome [2] | outcome [3] | outcome [4]

COc1ccccc1OCC1CNC(=O)O1 (stereo not given)
inactive: outcome [1] | outcome [2] | outcome [3] | outcome [4]

CCCC(=O)O[C@]1(C(=O)COC(=O)CC)CC[C@H]2[C@@H]3CCC4=CC(=O)CC[C@]4(C)[C@H]3[C@@H](O)C[C@@]21C
inactive: outcome [1] | outcome [2] | outcome [3] | outcome [4]

CC(C)c1ccc2oc3nc(N)c(C(=O)O)cc3c(=O)c2c1
inactive: outcome [1] | outcome [2] | outcome [3] | outcome [4]
